# Laboratory results taken from PubChem BioAssay AID1069 (NMMLSC, 2008).
# Active and inactive are the calls of the source.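 The calls were made as follows: active = high combined rank on largest and smallest cell-count-weighted shift across three tests, rank score above 45, floors 50 and 25 (some results past the limit were not filed as active); inactive = the rest.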
# Assay: activators of LNCaP cell differentiation, retest, confirmation, side scatter shift, flow cytometry (AID 1069);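 also: LNCaP human prostate cancer cells in low-serum medium with charcoal-stripped FBS; percent of cells with raised granularity gated so DMSO controls show 10%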
# Conditions: 4 d, stronger effect = higher value
Structure (SMILES),side scatter shift (at 100 µM),"side scatter shift (side scatter shift, at 10 µM) [%]"
COc1ccc(NC(=O)NCCCN2CCN(c3cc(C)ccc3C)CC2)cc1,0% (inactive),7.1
CCC(C(=O)Nc1ccccc1OC)n1c(C(=O)OC)cc2ccsc21 (stereo unspecified),12.2% (inactive),2.5
CCCOc1ccccc1C1CC(=O)Nc2cc3c(cc21)OCO3 (stereo unspecified),16.7% (inactive),22.1
CCc1cc(C)cc(OCCNC(=O)c2ncn[nH]2)c1,3.5% (inactive),0
CN(CC(=O)Nc1ccc2c(c1)OCCO2)S(=O)(=O)c1cccc2cccnc12,16.8% (inactive),3.95
Cn1c(C(=O)NCCC2=CCCCC2)cc2c(=O)n3ccccc3nc21,11.5% (inactive),5.75
Cc1oc(-c2cccc(Cl)c2)nc1CN1CCC(C(=O)NCC2CCCO2)CC1 (stereo unspecified),33.9% (inactive),8.8
O=C(CCN1C(=O)COc2ccccc21)NCCCN1CCN(c2ccc(F)cc2)CC1,45.3% (inactive),7.5
O=C(CCNC(=O)Cn1ccc2ccccc2c1=O)NCCCN1CCN(c2ccccc2F)CC1,35.7% (inactive),6.15
Cc1oc(-c2cccc(Cl)c2)nc1CN1CCC(C(=O)NCc2ccco2)CC1,35% (inactive),6.2
Cc1nn(Cc2ccc(F)cc2)c(C)c1NC(=O)c1cc(-c2ccc3c(c2)OCO3)on1,4.8% (inactive),1.1
CCc1ccc(-c2nc(CN3CCC(C(=O)NCc4ccc(F)cc4)CC3)c(C)o2)cc1,0% (inactive),17.9
COC(=O)c1ccccc1NC(=O)CN1CCC(n2nnc3cc(F)ccc32)CC1,25.9% (inactive),6.9
Cc1ccc(NC(=O)CCNS(=O)(=O)c2ccc3c(c2)oc(=O)n3C)c(C)c1,1.7% (inactive),5.85
Cc1cc(=O)oc(C)c1C(=O)NCCCN1CCN(c2ccc(F)cc2)CC1,8.5% (inactive),5.05
COc1ccc(CCNC(=O)C2CCN(Cc3nc(-c4cccc(Cl)c4)oc3C)CC2)cc1OC,20% (inactive),12.2
CCOC(=O)c1sc2ncnc(N3CCN(c4ccc(OC)cc4)CC3)c2c1C,25% (inactive),9.55
COc1ccc(-c2nc(CN3CCC(C(=O)N4CCc5ccccc54)CC3)c(C)o2)cc1OC,12.5% (inactive),2.7
Cc1cc(=O)c2ccccc2[nH]1,11.2% (inactive),2.3
Cc1oc(-c2ccc(Cl)cc2)nc1CN1CCCC(C(=O)NCCCN2CCCC2=O)C1 (stereo unspecified),14% (inactive),13.6
CCc1ccc(-c2nc(CN3CCC(C(=O)N4CCN(c5ccccc5)CC4)CC3)c(C)o2)cc1,44.4% (inactive),19.8
CCOC(=O)C1CCCN(C(=O)Cn2cccc2C(=O)c2ccccc2)C1 (stereo unspecified),6% (inactive),2.5
CCOC(=O)N1CCN(C(=O)C2CCCN(Cc3nc(-c4ccc(Cl)cc4)oc3C)C2)CC1 (stereo unspecified),20% (inactive),4.15
CCc1ccc(NC(=O)NCCN2CCc3ccccc3C2)cc1,0% (inactive),8.75
CCOC(=O)Cn1nc(-c2ccc(Cl)cc2)cc1N,11.4% (inactive),4.7
CCOC(=O)c1ccc(NC(=O)Nc2ccc3c4c(cccc24)C(=O)N3CC)cc1,34.3% (inactive),8.75
Cc1ccc(-n2c(SCC(=O)Nc3nccs3)nc3c(c2=O)SCC3)cc1,16.9% (inactive),9.7
O=C(CN1CCN(Cc2ccc3c(c2)OCO3)CC1)N1CCc2[nH]c3ccc(F)cc3c2C1,20.8% (inactive),7.3
